Data published in PubChem BioAssay AID1986 (Sanford-Burnham Center for Chemical Genomics, 2009).
Out of some 290,000 compounds screened, about 890 (0.31%) were called active. Cut-off read from the data, not from the text of the source: active = inhibition mostly above about 52% (no sharp cut-off); inactive = mostly below about 76%. This excerpt belongs to a sample that is enriched for actives.

Assay: cell-free HIV fusion peptide-binding blockers – biochemical, uHTS, fluorescence dequenching, primary screen (AID 1986)
Conditions: 30 min, stronger effect = higher value
[1] = measured here: repeat confirmation average inhibition, at 18.6 µM

SMILES	inhibition (at 20 µM)	inhibition [1]
O=C(O)c1ccccc1NS(=O)(=O)c1cccc(C(F)(F)F)c1	7.8% (inactive)	–
Cc1ccc(S(=O)(=O)CCSc2cccc(C(=O)O)c2)cc1	0.9% (inactive)	–
CN(C)c1ccc(/C=N/N(CCO)C2=NS(=O)(=O)c3ccccc32)cc1	159% (inactive)	–
CCOC(=O)c1c(-c2ccccc2)csc1NC(=O)/C(C#N)=C/c1ccc(O)c(OC)c1	78.2% (active)	53.4%
CCCCCCCCCCCCCCCC[n+]1ccc(C(N)=O)cc1	-14.2% (inactive)	–
N#CC(c1ccccc1)C1CCN(Cc2ccccc2)CC1 (centres undefined)	0.8% (inactive)	–
Cc1cc(/C=C2/C(=O)N(C)C(=S)N2C)ccc1N1CCCC1	54.2% (active)	–
O=C1NC(=Nc2ccccc2Cl)S/C1=C\c1cccc([N+](=O)[O-])c1	75.6% (inactive)	29.4%
COC(=O)c1ccc(COc2ccc(/C=N/Nc3cccc(C(=O)O)c3)cc2)cc1	58.9% (active)	–
CC1c2ccsc2CCN1S(=O)(=O)c1cccs1 (centres undefined)	-1% (inactive)	–
COc1cc(/C=C2\SC(=O)NC2=O)ccc1Oc1ccc([N+](=O)[O-])cc1[N+](=O)[O-]	63% (active)	–
Oc1[nH]c2ccccc2c1N=Nc1ccc(F)cc1	150% (inactive)	–
Cc1c(C(=O)Nc2cccnc2Cl)oc2ccccc12	-1% (inactive)	–
O=C(O)C(c1ccccc1)N1C(=O)/C(=C\c2ccc(-c3ccc(Br)cc3)o2)SC1=S (centres undefined)	143% (inactive)	–
CSc1ccc(CNCc2ccc3c(c2)OCO3)cc1	3.5% (inactive)	–
Cc1ccccc1C(=O)Nc1ccc2c(C#N)c3nc4ccccc4nc3n2c1	92.7% (active)	–
COc1ccc(Br)cc1/C=c1\sc2nc(-c3ccco3)nn2c1=O	56.1% (active)	–
Nc1c(C(=O)N/N=C/c2cccnc2)oc2nc(-c3ccco3)cc(-c3ccco3)c12	99.1% (inactive)	9.2%
c1ccc(Oc2ccc(-n3cnnn3)cc2)cc1	-0.6% (inactive)	–
O=C(O)c1ccc(-n2c(/C=C/c3cccc([N+](=O)[O-])c3)nc3ccccc3c2=O)cc1	1.4% (inactive)	–
O=C(c1nc2ccccn2c1CNCC1OCCc2ccccc21)N1CCOCC1 (centres undefined)	-0.8% (inactive)	–
COc1ccccc1/C=C/C(=O)NCC(=O)n1nc(C)cc1C	0.9% (inactive)	–
CS(=O)(=O)N(CC(=O)Nc1ccccc1C(=O)N1CCCC1)c1ccccc1Br	-0.2% (inactive)	–
COc1ccc(-n2c(C)cc(/C=C3\C(=N)N4N=C(CC(=O)N5CCOCC5)SC4=NC3=O)c2C)cc1	20.1% (inactive)	–

SMILES	inhibition (at 20 µM)	inhibition [1]
COC(=O)c1sc2ncn(N)c(=O)c2c1C	-0.5% (inactive)	–
Cc1c(N=C2N=C(NC(=O)NC(C)(C)C)c3ccccc32)c(=O)n(-c2ccccc2)n1C	-0.2% (inactive)	–
Cc1ccc(CNCc2ccc3c(c2)OCO3)c(C)c1	-1.9% (inactive)	–
CC1(C)CCCC2=C1CC1C(=O)N(Cc3cccnc3)C(=O)C1C2 (centres undefined)	1.5% (inactive)	–
CC(C)N1CCc2c(sc(NC(=S)NC(=O)c3ccccc3)c2C#N)C1	81% (active)	–
N#Cc1ccc2ccn(CC(=O)NCc3ccccc3)c2c1	-1.6% (inactive)	–
CC(=O)c1cccc(N(CC(=O)N2CCOCC2)S(C)(=O)=O)c1	-1.8% (inactive)	–
CCCCn1c(N)c(NCc2ccccc2OC)c(=O)[nH]c1=O	2.3% (inactive)	–
COc1ccc(C)cc1-n1nnnc1SCC1CCCO1 (centres undefined)	1% (inactive)	–
O=C(Nc1ccc(F)cc1F)C1CCN(C(=O)c2ccc(Br)cc2)CC1	1.2% (inactive)	–
Cc1cc(/C=C2\NC(=S)N(C)C2=O)ccc1N1CCCC1	143% (inactive)	–
Clc1cccc(CN2CCN(c3nc4nonc4nc3NC3CC3)CC2)c1	3.4% (inactive)	–
COc1cc([N+](=O)[O-])ccc1NC(=O)N1CCCCCC1	-0.4% (inactive)	–
Cc1coc2cc3oc(=O)c(CCC(=O)N4CCC(C(=O)O)(c5ccccc5)CC4)c(C)c3cc12	3.7% (inactive)	–
Cc1ccc(S(=O)(=O)/N=C2/NC(=O)/C(=C/c3ccc(Br)o3)S2)cc1	53.6% (active)	–
CC1=CC(=O)c2c(O)ccc(O)c2C1=O	68.3% (active)	–
Cc1ccc(-c2csc(NCCn3c(C(F)(F)F)nc4ccccc43)n2)cc1	1.7% (inactive)	–
O=C1OC(c2ccc(F)cc2)=C/C1=C\c1ccc(O)cc1	1.8% (inactive)	–
CCc1ccc(N=C2NC(=O)/C(=C/c3ccc(OCC(=O)O)c(OC)c3)S2)cc1	55.1% (inactive)	26.6%
Nc1ccc(Cc2ccc(N)c(O)c2)cc1O	52.4% (active)	–
Cc1ccc(NC(=O)CN2C(=O)S/C(=C/c3ccc(-c4cc(C(=O)O)ccc4C)o3)C2=O)cc1C	63.2% (inactive)	35.6%
CC(=O)c1ccc(N(C)C)c2c(N(C)C)cccc12	-0.7% (inactive)	–
O=C(O)c1cccc(-n2c(O)c(C=C3N=c4ccccc4=N3)sc2=S)c1	32.8% (inactive)	–
COc1ccc(NS(=O)(=O)c2cccc(NC(=O)NC3CCCCC3)c2)cc1	2% (inactive)	–

SMILES	inhibition (at 20 µM)	inhibition [1]
COc1c(Br)cc(Br)cc1/C=N/NC(=O)c1ccncc1	-1% (inactive)	–
O=C(O)C1Nc2c(Cl)cc(Cl)cc2C2C=CCC12 (centres undefined)	80.1% (active)	–
O=S(=O)(O)c1cc(O)c2c(O)c(N=Nc3cc(Cl)ccc3O)c(S(=O)(=O)O)cc2c1	55.7% (active)	–
O=C1N/C(=C/c2ccc(N3CCCC3)cc2)C(=O)N1c1ccccc1	4.9% (inactive)	–
Cc1ccc(/C=C(\C#N)C(=O)Nc2cccc3ncccc23)o1	77.8% (active)	–
Cc1ccc(/C=C2\SC(=S)N(Cc3ccccc3)C2=O)o1	-3.6% (inactive)	–
CCCN1CCN(C(=O)CCn2c(=O)c3cccn3c3cccnc32)CC1	0.2% (inactive)	–
COc1ccc(Cl)cc1N1C(=O)CN(Cc2cc(OC)c(OC)c(OC)c2)C1=S	1% (inactive)	–
COc1cc(/C=C(\C#N)c2nc3ccccc3[nH]2)ccc1OC(=O)c1ccco1	61.1% (active)	–
CN(C)c1ccc(N=Cc2nc(-c3ccccc3)oc2O)cc1	84.5% (active)	132%
COCCN(CCOC)Cc1c(O)ccc2c1O/C(=C\c1ccco1)C2=O	50.4% (active)	78.9%
Cc1c(C(=O)O)sc2nc(/C=C/c3cccc(F)c3)[nH]c(=O)c12	27.7% (inactive)	–
CC1=NOC(=O)/C1=C/c1ccc(O)cc1	0.5% (inactive)	–
O=c1c2ccc([N+](=O)[O-])c3cccc(c32)c2nc3ccccc3n12	10.2% (inactive)	–
Cc1cc(C)c[n+](-c2nc3ccccc3nc2[N-]S(=O)(=O)c2ccc(Br)s2)c1	26.7% (inactive)	–
COc1ccc(C2(C(=O)NCCCN(C)C)CCOCC2)cc1	2.4% (inactive)	–
COc1cc(/C=C2\SC(=Nc3ccc(N4CCOCC4)cc3)N(C)C2=O)ccc1OC(C)C(=O)O (centres undefined)	0.3% (inactive)	–
Cc1sc2nc(C3CC3)nc(N3CCN(S(=O)(=O)c4ccc(F)cc4)CC3)c2c1C	-0.3% (inactive)	–
COc1cccc(OC)c1OCCCOc1ccc([N+](=O)[O-])cc1Cl	1.3% (inactive)	–
Cc1cnc(C(=O)OCc2csc(CC(=O)Nc3ccccc3C)n2)cn1	1.8% (inactive)	–
CN1CCN(c2ccc(NC(=O)CSc3nnnn3-c3ccccc3F)cc2)CC1	-0.3% (inactive)	–
CC(C)CN1CCC(=O)N(CCN=[N+]=[N-])CC1	-1.2% (inactive)	–
Cc1ccc2c(c1)c(/C=C/c1cc[n+](C)cc1)c(C)n2C	159% (inactive)	–
Cc1ccc(-c2c(C(=O)Nc3ccccc3C)c(C)[nH]c(=S)c2C#N)o1	33.1% (inactive)	–

SMILES	inhibition (at 20 µM)	inhibition [1]
COc1cccc(Nc2nc3ccccc3nc2NS(=O)(=O)c2cccs2)c1	69.4% (inactive)	30.8%
CCCCCCn1ccc(=N)cc1	-2% (inactive)	–
O=c1[nH]c(C2CCN(S(=O)(=O)c3ccc(S(=O)(=O)NC4CC4)cc3)CC2)nc2c1nnn2Cc1ccccc1	-0.4% (inactive)	–
CCC(CCC(=O)Nc1cccc(C(=O)O)c1)C(=O)O (centres undefined)	-0.2% (inactive)	–
O=C(CCCN1C(=O)/C(=C/c2ccccc2)SC1=S)Nc1ccc(C(=O)O)c(O)c1	60.7% (inactive)	40.5%
CCCC(=O)n1nc(-c2ccccc2)nc1SC	3.2% (inactive)	–
O=C1NC(=Nc2ccc(O)cc2)S/C1=C\C=C\c1ccco1	41.3% (inactive)	–
COc1cc2nc(CN3CCN(C(c4ccccc4)c4ccccc4)CC3)[nH]c(=O)c2cc1OC	2.2% (inactive)	–
CCOC(=O)C1=C(O)/C(=C/c2cc(OC)c(O)c(OC)c2)SC1=Nc1ccc(OC)cc1	32.3% (inactive)	–
Cc1cc(/C=C\c2ccccc2)nc2ccccc12	1.2% (inactive)	–
Cc1ccc(/C=C(\C#N)C(=O)Nc2ccccn2)o1	0.3% (inactive)	–
O=S(=O)(NCCC1CC1(Cl)Cl)c1ccccc1 (centres undefined)	-2% (inactive)	–
COc1cc(OC)cc(C(=O)N2CCN(C(=O)c3ccc(-c4ccccc4)cc3)CC2)c1	-0.7% (inactive)	–
CCOc1ccc(Br)cc1S(=O)(=O)NCCN(C)C	2% (inactive)	–
COc1ccc(/C=N\NC(=O)c2ccccc2Br)cc1COc1c(F)c(F)cc(F)c1F	0.6% (inactive)	–
COC(=O)c1ccc(N2NC(=O)/C(=C/c3cc(OC)c(O)c(OC)c3)C2=O)cc1	138% (inactive)	–
Cc1ccsc1/C=N/NC(=O)c1ccccn1	-0.7% (inactive)	–
COc1cc(/C=C2/C(=O)NN(c3ccc(F)cc3)C2=O)cc(Cl)c1O	39.2% (inactive)	–
CCOc1ccc(C(=O)Nc2ccc3c(c2)C(=O)NC3=O)cc1	2.2% (inactive)	–
CC(NC(=O)c1ccc2c(c1)OCO2)c1ccccc1 (centres undefined)	0.3% (inactive)	–
N[C@@H](Cc1cc(I)c(Oc2ccc(O)c(I)c2)c(I)c1)C(=O)O	30.3% (inactive)	–
COc1ccc2c(n1)Sc1nc3ccccc3nc1N2	82.7% (active)	–
CCc1nnc(SCC(=O)N2CCCC(N3CCN(c4ccccc4C)CC3)C2)o1 (centres undefined)	-0.2% (inactive)	–
